High-throughput results: PubChem BioAssay, National Center for Advancing Translational Sciences (NCATS)
Sampled rows, rich in hits. Any-hit rate of the full collection: about 11%.
Pf growth 48h – P. falciparum growth inhibition at 48 hours (one generation). P. falciparum luciferase growth in erythrocytes, 48 h. 5.9% of 310,000 active. Potency, µM (doses to about 28.7 µM), usual class: inhibitors
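Luciferase-expressing parasites in RBCs, 2% Hct / 0.1% parasitemia final; RPMI 1640 + 0.5% Albumax; 37 C, 5% CO2, one generation; luminescence read-out, lower signal = inhibition.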
NS1 inh – blocks influenza NS1 protein function; Potency, µM (titrated, usually from 46.1 µM); 0.4% of 270,000 active; AID 2326; calls by dose curve; note: actives are rising curves; nearly all actives have a fitted effect of over 50% in size
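S. cerevisiae expressing influenza A NS1, grown in glucose, washed, then diluted 1:100 into pH 6.0 -URA galactose medium with 23 nl compound. Growth recovery read as OD600; NS1-free strain serves as control.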
Sm TGR block – S. mansoni TGR enzyme inhibition; Potency, µM (series often up to 114 µM), usual class: inhibitors; Q962Y6; 3% of 360,000 active; purified TGR, DTNB reduction, TNB absorbance 405 nm; note: nearly all actives have a fitted effect of over 60% in size
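Kinetic colorimetric format: TGR-catalysed, NADPH-driven DTNB reduction monitored via TNB absorbance. Enzyme dispensed at 20 nM; compound exposure 15 min at room temperature before reaction start.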
AMA1 RON2 block – disrupts binding of P. falciparum AMA1 to RON2; AlphaScreen AMA1-biotinylated RON2 peptide binding; Potency, µM (doses to about 58.2 µM), usual class: inhibitors; 0.2% of 360,000 active; note: nearly all actives have a fitted effect of over 45% in size
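AMA1 (3D7) with his tag at 25 nM final met compounds first, then biotinylated RON2 peptide at 25 nM; detection used donor plus acceptor beads, 10 µg/mL apiece, read by AlphaScreen after 30 min at room temperature.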
Pf growth 96h – P. falciparum growth inhibition at 96 hour, primary screen for plastid delayed-death inhibitors; Potency, µM (highest dose often 28.7 µM), hits mostly inhibitors; P. falciparum luciferase reporter growth, 96 h; 6.9% of 320,000 active; AID 504834
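Cell-based qHTS: luciferase-tagged P. falciparum in erythrocytes (2% hematocrit, 0.05% parasitemia final) incubated with compounds for 96 hours, 37 C, 5% CO2; luciferase detection reagent then added and luminescence measured.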
NS1 inh valid – influenza NS1 function inhibition validation; shares compounds with NS1 inh; influenza NS1 function cell assay, 15-point titration; AID 492980; 1,400 tested, under 10 active; activity change, negative = inhibition, % at 32.9 µM; calls by dose curve
PR8 titer – influenza virus titer reduction, NS1 project; shares compounds with NS1 inh; MDCK infected influenza A/PR/8/34, virus titer TCID50; active compounds read low; 30% of 95 active; virus titer (log TCID50), log10 TCID50 at 5 µM; call rule not given here
Numbers stand for hits; . = inactive; ? = inconclusive; / = no result shown; ! = not confirmed by another sample; [ ] = remark or other dose. Unless noted, calls come from the whole dose curve; as a rule, active = well fitted curve in the direction sought with a large enough effect; inconclusive = small, poorly fitted or top-dose-only effect, or another doubt; inactive = no such curve, though single readings can be large; an effect the other way counts as inactive or inconclusive.

SMILES	Pf growth 48h	NS1 inh	Sm TGR block	AMA1 RON2 block	Pf growth 96h	NS1 inh valid	others
COc1ccc(-c2nc3c(c(=O)[nH]c(=O)n3Cc3ccccc3)n2CCO)cc1	.	.	.	.	.	/
CC(C)CN(C(=O)C1CCCC1)C1CCS(=O)(=O)C1 (stereo not given)	.	/	.	.	.	/
NNC(=O)CNC(c1ccccc1)c1cc(Br)ccc1NC(=O)CCN1CCOCC1 (stereo not given)	11.7µM	10µM	17.8µM	.	9.28µM	?
Cc1ccc(S(=O)(=O)N(C)C)cc1NC(=O)C(C)OC(=O)CC1CC2CCC1C2 (stereo not given)	/	/	/	.	/	/
O=C(CSc1nc(O)c(Cc2ccccc2)c(=O)[nH]1)N1CCOCC1	?	?	.	.	.	.	PR8 titer=.
Cc1cccc(NC(=O)Cn2c(=O)n(CCc3c[nH]c4ccccc34)c(=O)c3cccnc32)c1	?	3.98µM	.	/	.	.
CCC(C)C(NC(=O)c1ccccc1NC(=O)c1ccco1)C(=O)NC1CCCCC1 (stereo not given)	9.28µM	4.47µM	.	.	.	.
Cn1c2ccccc2c(=O)c2cc(C#Cc3ccsc3)ccc21	.	.	?	.	?	/
COc1ccc(/C=N/Nc2nc(-c3cccc(S(=O)(=O)N4CCCC4)c3)cs2)cc1OC	9.28µM	12.6µM	.	.	11.7µM	.
CC(=O)N1N=C(c2ccccc2)CC1c1cn(Cc2ccccc2)c2ccccc12 (stereo not given)	?	.	.	.	?	/
CC(C)CN(C(=O)CN1C(=O)NC2(CCc3ccccc32)C1=O)C1CCS(=O)(=O)C1 (stereo not given)	?	/	.	.	.	/
COc1ccccc1CN(C)C(=O)C(c1ccccc1)c1ccccc1	?	.	.	.	?	/
O=C(Nc1ccc(O)c(-c2nc3ccccc3o2)c1)C1(c2ccc([N+](=O)[O-])cc2)CCCC1	7.38µM	8.91µM	.	.	?	.
NNC(=O)CNC(c1ccccc1)c1cc(Br)ccc1NC(=O)c1ccc(Br)cc1 (stereo not given)	8.28µM	7.08µM	.	.	.	.
CN(CC(=O)Nc1sccc1C#N)C1CCCCC1	.	7.94µM	.	.	.	.
Oc1ccc(NC(=S)Nc2ccc(F)cc2)cc1	.	.	?	.	.	/
COc1ccccc1NC(=O)c1cccc(S(=O)(=O)N2CCN(c3ccccc3)CC2)c1	?	/	.	.	?	/
Nc1cc(N)nc(SCC(=O)N2CCN(S(=O)(=O)c3ccccc3)CC2)n1	.	11.2µM	.	.	?	.
COc1ccccc1-n1c(SCC(=O)N2CCCC2)nc2cccnc21	.	2µM	.	.	.	.
COc1ccc(NC(=O)C(=O)NCCN2CCN(C(=O)c3cccc(Br)c3)CC2)cc1	?	.	.	.	.	/
COc1ccc(Br)cc1/C=N/NC(=O)c1cc(OC)c(OC)c(OC)c1	.	.	.	.	.	/
COc1ccc(C(=O)CSc2nnc(-c3ccccn3)n2Cc2ccco2)cc1	?	?	50.1µM	.	?	.
NC(=O)c1cccc2ccccc12	.	.	.	.	.	/
CCCOc1ccc(NC(=O)CC2C(=O)N(Cc3ccccc3)C(=S)N2Cc2cccs2)cc1 (stereo not given)	?	3.55µM	.	.	?	.
COc1ccc(CN(C)Cc2ccccc2)c(OC)c1OC	.	.	.	.	.	/
SMILES	Pf growth 48h	NS1 inh	Sm TGR block	AMA1 RON2 block	Pf growth 96h	NS1 inh valid	others
Cc1ccc(S(=O)(=O)NN2C(=O)c3ccccc3NC2c2ccccn2)cc1 (stereo not given)	.	/	.	.	?	/
C[C@H]1c2cccc(O)c2C(O)=C2C(=O)[C@]3(O)C(O)=C(C(N)=O)C(=O)C(N(C)C)[C@@H]3[C@@H](O)C21 (stereo not given in full)	/	7.08µM	/	/	/	.
CC(=O)Nc1ncc(Sc2ccc([N+](=O)[O-])cc2)s1	/	/	/	.	/	/
CC(C)CCOc1cccc(C2c3c(oc4ccccc4c3=O)C(=O)N2CCCN2CCOCC2)c1 (stereo not given)	/	.	/	.	/	/
COc1ccc(CCNC(=O)c2cc(-c3cc(Cl)ccc3O)n[nH]2)cc1OC	?	.	.	.	.	/
COCCNC(=O)c1ccc(CSc2nc3ccncc3n2Cc2ccccc2)cc1	/	/	.	/	/	/
CCCn1c(C)cc(/C=C(\C#N)C(=O)OCC(=O)NC(=O)NC(C)(C)C)c1C	.	3.16µM	.	.	/	.
FC(F)Oc1ccc(/C=N/c2c(-c3ccc(OC(F)F)cc3)nc3n2CCS3)cc1	?	13µM	.	.	.	.
CCN(CC)c1nc(N)n(CCSC(=S)N(C)C)c(=O)n1	.	?	.	.	?	.
NC(=S)N/N=C/c1ccccc1OCCSc1ccc(Cl)cc1	?	10µM	.	.	?	?
Cn1cccc1/C=C1\CC(C(C)(C)C)C/C(=C\c2cccn2C)C1=O (stereo not given)	/	.	.	.	.	/
Cc1cccc(NC(=S)N=Nc2c(O)n(C)c3ccc(S(=O)(=O)N4CCOCC4)cc23)c1	8.3µM	?	.	.	2.3µM	.
CN(CC(=O)Nc1ccc(Cl)c(C(F)(F)F)c1)C(=O)C1CSC2(C)CCC(=O)N12 (stereo not given)	?	/	.	.	.	/
CCCn1c(-c2cccc(Br)c2)nc2ccccc21	/	/	.	/	/	/
NC(Cc1c[nH]c2ccccc12)C(=O)NCc1ccccc1 (stereo not given)	.	?	.	.	.	.
CCOc1ccc(CN2CCN(S(=O)(=O)c3ccc(NC(C)=O)cc3)CC2)cc1OC	?	.	.	?	.	/
COC(=O)Cn1c(CN2CCC(Cc3ccccc3)CC2)nc2c1c(=O)n(C)c(=O)n2C	?	?	.	.	.	.
CCc1cccc2c(C(=O)COC(=O)[C@@H]3CC(O)CN3S(=O)(=O)c3ccccc3[N+](=O)[O-])c[nH]c12 (stereo not given in full)	/	/	/	.	/	/
Cc1ccc(O)c(NC(=S)NC(=O)C(C)C)c1	.	.	.	.	.	/
O=C(/C=C/c1ccc(Cl)cc1Cl)NC(=S)Nc1ccc(CN2CCOCC2)cc1	.	?	.	.	.	.
CCOc1ccc(C2N(c3ccc(Cl)cc3)C(=O)C3CCCN32)cc1OC (stereo not given)	/	7.94µM	.	.	.	.
Cc1cc(C[n+]2ccsc2N)c2ncccc2c1	.	.	.	.	?	/
COC(CNC(=O)c1ccc(Cn2c(=S)[nH]c3cc4c(cc3c2=O)OCO4)cc1)OC	?	6.3µM	.	.	?	.
O=[N+]([O-])c1ccc(Sc2ccccc2)nc1	.	.	.	.	.	/
Cc1cc(C(=O)O)ccc1N/C=C1\CCCC(C)C1=O (stereo not given)	.	.	.	.	/	/
CCC(CC)C(=O)NCc1ccc2c(c1)cc(C)n2C	.	?	.	.	.	/
COC(=O)[C@H]1C[C@@H]1[C@H](NC(=O)[C@H]1C[C@@H]1[C@H](NC(=O)OCc1ccccc1)c1ccccc1)c1ccccc1	?	10µM	.	.	14.7µM	.
